Compound activity (PubChem BioAssay)
Many of the other results were omitted from the sample, so hits are more common in it than they were.
IDE exosite inh: exo-site inhibitors of human insulin-degrading enzyme; purified IDE, FL-6b probe fluorescence polarization; active compounds read low; P14735; 17,000 compounds, 6.3% hits; z-score at 20 µM;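 active = z-score of -3 or lower, meaning strong loss of probe binding signal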;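 also: His-tagged human IDE residues 42-1019 made in E. coli with 30 nM FL-6b probe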
Target sequence (P14735 42-1019 limits assumed): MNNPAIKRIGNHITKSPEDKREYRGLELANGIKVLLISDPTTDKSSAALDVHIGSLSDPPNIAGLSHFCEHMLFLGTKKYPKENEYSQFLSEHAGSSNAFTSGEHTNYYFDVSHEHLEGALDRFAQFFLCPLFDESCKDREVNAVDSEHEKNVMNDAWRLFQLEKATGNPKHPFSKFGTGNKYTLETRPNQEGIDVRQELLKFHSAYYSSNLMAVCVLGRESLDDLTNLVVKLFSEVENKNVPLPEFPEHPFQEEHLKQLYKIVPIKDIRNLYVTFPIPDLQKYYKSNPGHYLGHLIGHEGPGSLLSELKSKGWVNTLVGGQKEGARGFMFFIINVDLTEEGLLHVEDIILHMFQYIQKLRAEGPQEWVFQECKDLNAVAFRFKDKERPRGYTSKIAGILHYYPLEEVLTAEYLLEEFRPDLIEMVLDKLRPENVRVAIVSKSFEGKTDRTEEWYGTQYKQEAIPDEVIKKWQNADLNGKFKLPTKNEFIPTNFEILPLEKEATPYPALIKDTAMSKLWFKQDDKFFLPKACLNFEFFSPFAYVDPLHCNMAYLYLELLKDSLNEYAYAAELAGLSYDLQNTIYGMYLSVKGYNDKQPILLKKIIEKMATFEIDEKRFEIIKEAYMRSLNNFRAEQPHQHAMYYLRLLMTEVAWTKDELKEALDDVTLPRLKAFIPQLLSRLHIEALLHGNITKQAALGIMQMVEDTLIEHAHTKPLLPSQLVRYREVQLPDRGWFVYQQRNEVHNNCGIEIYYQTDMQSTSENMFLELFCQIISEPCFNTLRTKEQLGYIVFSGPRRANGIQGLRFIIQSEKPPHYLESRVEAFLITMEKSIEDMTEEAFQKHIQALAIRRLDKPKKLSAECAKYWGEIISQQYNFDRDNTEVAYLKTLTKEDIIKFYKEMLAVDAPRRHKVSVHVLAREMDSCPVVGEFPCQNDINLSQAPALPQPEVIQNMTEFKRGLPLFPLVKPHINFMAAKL
Numbers without * were called inactive.

SMILES | IDE exosite inh
OC[C@H]1Nc2ccc(C#Cc3cccnc3)cc2[C@H]2NCC[C@H]21 | 2.8
Cc1ccccc1-c1ccc([C@H]2[C@@H](CO)N3CCCCN(C(=O)Cc4ccccn4)C[C@@H]23)cc1 | -5.7*
C/C=C/c1ccc([C@H]2[C@H](CO)N3CCCCN(C(=O)Cc4cccnc4)C[C@@H]23)cc1 | -1.09
CCCC#Cc1ccc([C@@H]2[C@H](CO)N3CCCCN(C(=O)Cc4ccccn4)C[C@@H]23)cc1 | -2.02
COc1ccccc1CN1[C@H](CO)[C@@H](c2ccccc2)C12CN(C(=O)Cc1ccccc1)C2 | 2.23
O=C(Cc1ccccn1)N1CCCCN2[C@H](CO)[C@H](c3ccc(-c4ccccc4)cc3)[C@@H]2C1 | -0.961
C[C@H]1CN([C@@H](C)CO)C(=O)CCCn2cc(nn2)CO[C@@H]1CN(C)C(=O)Oc1ccc2ccccc2c1 | -0.243
O=C(Cc1ccccn1)N1CCCCN2[C@@H](CO)[C@H](c3ccc(-c4ccccc4)cc3)[C@@H]2C1 | 1.89
O=C(Cc1ccccn1)N1CCCCN2[C@H](CO)[C@H](c3ccc(C#Cc4ccccc4)cc3)[C@@H]2C1 | -5.23*
CC(C)CC#Cc1ccc([C@H]2[C@@H](CO)N3CCCCN(C(=O)Cc4ccccn4)C[C@H]23)cc1 | 2.81
CCCC#Cc1ccc([C@H]2[C@@H](CO)N3CCCCN(C(=O)Cc4ccccn4)C[C@@H]23)cc1 | 3.97
CCCC#Cc1ccc([C@@H]2[C@H]3CN(C(=O)Cc4ccccn4)CCCCN3[C@H]2CO)cc1 | -1.7
O=C(O)C[C@@H]1CC[C@H]2NC[C@H](O)COC[C@@H]2O1 | 0.271
N#Cc1cccc(-c2ccc([C@@H]3[C@@H](CO)N4CCCCN(C(=O)Cc5cccnc5)C[C@H]34)cc2)c1 | 1.12
O=C1CNC[C@@H]2[C@@H](c3ccc(Br)cc3)[C@@H](CO)N12 | -0.991
O=C(Cc1ccccc1)N1CCCCN2[C@@H](CO)[C@@H](c3ccc(-c4ccccc4)cc3)[C@@H]2C1 | 2.42
Cc1ccccc1-c1ccc([C@@H]2[C@H]3CN(C(=O)Cc4ccccn4)CCCCN3[C@H]2CO)cc1 | -10.2*
O=C1CNC[C@@H]2[C@H](c3ccc(Br)cc3)[C@@H](CO)N12 | 0.695
N#Cc1cccc(-c2ccc([C@H]3[C@H](CO)N4CCCCN(C(=O)Cc5cccnc5)C[C@@H]34)cc2)c1 | 0.258
COc1ccc(C#Cc2ccc([C@@H]3[C@H]4CN(C(=O)Cc5cccnc5)CCCCN4[C@H]3CO)cc2)cc1 | 4.24
C/C=C/c1ccc([C@H]2[C@@H](CO)N3CCCCN(C(=O)Cc4cccnc4)C[C@H]23)cc1 | -0.572
N#Cc1cccc(-c2ccc([C@H]3[C@H]4CN(C(=O)Cc5ccncc5)CCCCN4[C@H]3CO)cc2)c1 | 1.33
O=C(Cc1ccccc1)N1CC2(C1)[C@H](c1ccccc1)[C@H](CO)N2Cc1cccc(Cl)c1 | -1.71
C/C=C/c1ccc([C@H]2[C@@H](CO)N3CCCCN(C(=O)Cc4ccncc4)C[C@@H]23)cc1 | 1.55
Cc1ccccc1-c1ccc([C@H]2[C@H]3CN(C(=O)Cc4ccccn4)CCCCN3[C@H]2CO)cc1 | -0.983
N#Cc1cccc(-c2ccc([C@H]3[C@H]4CN(C(=O)Cc5ccccc5)CCCCN4[C@H]3CO)cc2)c1 | 2.15
O=C(Cc1ccccc1)N1CCCCN2[C@H](C1)[C@H](c1ccc(C#Cc3ccccc3)cc1)[C@@H]2CO | -4.28*
